Bioassay records as filed in PubChem BioAssay.
This is a sample that favours compounds with a hit; in the whole collection about 3.1% have one here.
Tau fluor cs = counter-screen for tau fibril formation inhibitors. tau K18 P301L Alexa594 fluorescence, heparin fibrillization. Potency, µM (highest dose often 57.7 µM), for the others: top-dose activity change, negative = decrease. 280,000 tested, 0.93% active. AID 1463; note: nearly all actives have a fitted effect of over 55% in size
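Human K18 P301L tau (15 uM unlabeled plus 0.24 uM Alexa 594-labeled, final) in 100 mM sodium acetate pH 7 was mixed with compound and 20 uM heparin and incubated 6 hr at 37 C.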
Tau fibril FP = blocks human tau fibril formation measured by polarization; AID 1468; P10636; Potency, µM (titrated, usually from 57.7 µM), for inactives: top-dose activity, negative = inhibition, hits mostly inhibitors; K18 P301L tau heparin fibrillization, Alexa594 FP, 6 h; 280,000 tested, 0.39% active; note: nearly all actives have a fitted effect of over 55% in size
Target sequence (P10636 561-689 P618L limits assumed): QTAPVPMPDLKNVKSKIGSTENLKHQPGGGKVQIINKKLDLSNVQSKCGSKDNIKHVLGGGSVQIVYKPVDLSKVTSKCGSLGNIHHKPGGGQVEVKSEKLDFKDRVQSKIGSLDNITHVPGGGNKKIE
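Read-out: fluorescence polarization of Alexa 594-labeled tau (0.24 uM), 555 nm excitation, 632 nm emission. Mixtures held 15 uM unlabeled K18 P301L, compound and 20 uM heparin, pH 7 acetate buffer, incubated 6 hr at 37 C.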
TR SRC2 fluor cs = counter-screen for TRb-SRC2 inhibitors: fluorescence interference | TRb/SRC2 Texas Red total fluorescence interference | Potency, µM (top dose mostly 106 µM), for the others: top-dose fluorescence change, negative = quenching | 280,000 tested, 0.29% active; active = well fitted curve in either direction with a large enough effect; inconclusive = small, poorly fitted or top-dose-only effect
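Human TRb ligand-binding domain at 0.6 uM with 20 nM Texas Red SRC2 peptide in Tris buffer containing 1 uM T3 and 5% DMSO, incubated with compound 5 h at ambient temperature. Total fluorescence (555/632 nm) calculated as parallel + 2 × perpendicular.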
Tau ThT inhib = blocks human tau fibril formation measured by thioflavin T | P10636 | recombinant tau K18 P301L (four-repeat tau fragment), heparin-induced fibrillization, ThT fluorescence | Potency, µM (highest dose often 57.4 µM), for inactives: at the top dose activity, negative = inhibition, hits mostly inhibitors | 270,000 tested, 2.1% active; note: nearly all actives have a fitted effect of over 55% in size
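Heparin-induced fibrillization of the P301L-mutant K18 repeat-domain fragment of human tau was followed by ThT binding in quantitative high-throughput format.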
TRb SRC2 PPI = inhibitors of human thyroid hormone receptor beta-SRC2 interaction. P10828. TRbeta-SRC2 peptide binding, fluorescence polarization; receptor liganded with 1 µM T3. Potency, µM (doses to about 106 µM), inactives show at the highest dose activity change, negative = inhibition, usual class: inhibitors. 280,000 tested, 0.065% active. AID 1469;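 note: plate controls were bound peptide for no effect and peptide without receptor for full effect; nearly all actives have a fitted effect of over 50% in size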
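Decrease in fluorescence polarization of 20 nM Texas Red SRC2 coactivator peptide flagged inhibition of its binding to 0.6 uM TRb LBD; 1 uM T3 included, incubation 5 hr, ex 555/em 632 nm.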
RGS12 GoLoco inh = blocks human Gai1 binding to RGS12 GoLoco peptide, red readout. P63096. Gai1:RGS12 GoLoco peptide FP, rhodamine, 10 min. Potency, µM (highest dose often 61.6 µM), inactives show top-dose activity, negative = inhibition, hits mostly inhibitors. 230,000 tested, 0.44% active; active = well fitted inhibition curve with a large enough effect, not every such curve was filed as active; inactive = no such curve, though single readings can be large or run the other way; note: nearly all actives have a fitted effect of over 30% in size
Target sequence (P63096 whole entry, looked up): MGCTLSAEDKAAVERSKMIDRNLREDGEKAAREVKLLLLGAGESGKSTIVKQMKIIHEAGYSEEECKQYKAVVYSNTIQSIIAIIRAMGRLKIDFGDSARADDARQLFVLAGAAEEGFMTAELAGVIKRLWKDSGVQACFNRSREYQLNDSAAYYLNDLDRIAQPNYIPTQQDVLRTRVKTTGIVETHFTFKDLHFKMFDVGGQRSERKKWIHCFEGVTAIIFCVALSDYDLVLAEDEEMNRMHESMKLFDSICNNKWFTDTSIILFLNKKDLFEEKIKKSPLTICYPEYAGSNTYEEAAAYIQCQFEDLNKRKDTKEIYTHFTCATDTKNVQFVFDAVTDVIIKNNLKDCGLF
* hit, by the source's call; ? = inconclusive; / = no result given; [ ] = remark or other dose. Unless noted, calls come from the whole dose curve; as a rule, active = well fitted curve in the direction sought with a large enough effect; inconclusive = small, poorly fitted or top-dose-only effect, or another doubt; inactive = no such curve, though single readings can be large; an effect the other way counts as inactive or inconclusive. Unless noted, % is set by controls: 0 for no effect and ±100 for the full control effect; potency is the fitted concentration of half-maximal effect.

SMILES	Tau fluor cs	Tau fibril FP	TR SRC2 fluor cs	Tau ThT inhib	TRb SRC2 PPI	RGS12 GoLoco inh
O=[N+]([O-])c1ccc2c(c1N1CCCCC1)=NC1(CCCCC1)[N+]=2[O-]	?	?	-8%	13µM*	-2%	5%
COc1cccc(NC(=O)Nc2ccc(C(C)(C)C)cc2)c1	28µM*[quencher]	?	1%	-10%	9%	-2%
O=C(O)c1cc(NC(=O)c2ccc(Cl)c([N+](=O)[O-])c2)cc(C(=O)O)c1	-1%	2%	-4%	-2%	6%	-9%
CCOc1ccc(N=C2NC(=O)S/C2=C\c2ccc(N(C)C)cc2)cc1	?	8%	-1%	1.1µM*	2%	-3%
N#C/C(=C\c1ccccn1)c1nc2ccccc2s1	14µM*[quencher]	?	1%	8.9µM*	0%	33%
CC[N+]1(CC)CC2CCC(C)(C1)C2(C)C (stereo not drawn)	1%	-6%	-1%	2%	-2%	-1%
COc1cc(/C=C2/SC(=O)NC2=O)ccc1Oc1ccc([N+](=O)[O-])cc1[N+](=O)[O-]	?	-7%	-1%	16µM*	4%	-9%
Cn1c(O)c(N=Nc2nc(-c3ccccc3)cs2)c2ccccc21	-21%	-3%	-1%	2µM*	-6%	16%
O=C(O)c1ccc(N/N=C/c2ccnc3ccccc23)cc1	?	6%	-14%	5µM*	0%	-4%
O=C(O)c1cccc(NC(=O)C2CC(=O)N(Cc3ccccc3)C2)c1 (stereo not drawn)	3%	3%	-4%	-2%	4%	-2%
COc1cccc(/C=C2/SC(=S)N(CC(=O)Nc3nnc(C)s3)C2=O)c1	?	?	2%	1.3µM*	12%	15%
CCCOc1ccc(C(=O)CCN2CCCCC2)cc1	6%	0%	2%	?	40µM*	-4%
Cc1ccc2c(=O)cc(C(=O)Nc3ccc(S(=O)(=O)N4CCCCC4)cc3)oc2c1	-17%	?	?	5%	1%	/
O=C(/C=C/c1ccccc1)n1cnnc1SC/C=C/c1ccccc1	-13%	?	-11%	28µM*	3%	-2%
COc1ccccc1Nc1nc(-c2ccc3c(c2)NC(=O)CO3)cs1	11µM*[quencher]	6%	-8%	14µM*	-3%	4%
Nc1nnc(CC(=O)N/N=C/c2ccc(-c3ccccc3)o2)s1	-12%	2%	-4%	?	5%	-4%
O=C(/C=C/c1c[nH]c2ccccc12)c1ccccc1	0%	?	-1%	9%	1%	-5%
O=C1C(Cl)=C(NCCN2CCCCC2)C(=O)c2ccccc21	?	-4%	-1%	10µM*	1%	-5%
Cc1ccccc1OCCNc1cc(N2CCN(CCO)CC2)ccc1[N+](=O)[O-]	?	-2%	-4%	13µM*	-8%	7%
COc1ccccc1C(=O)NCCc1c(C)[nH]c2c(C)ccc(F)c12	-3%	8%	0%	9%	1%	6%
O=C(N/N=C/c1c[nH]c2ccccc12)c1cc(-c2ccc3ccccc3c2)n[nH]1	5%	6%	-3%	3%	16%	45%
Cc1cc2c(NC(=O)Nc3ccc(C(F)(F)F)cc3)cccc2nn1	?	28µM*	4%	?	-7%	8%
Cc1ccc(C(=O)Nc2nnc(S(=O)(=O)N3CCN(c4ccc(F)cc4)CC3)s2)cc1	-17%	6%	-29%	2.5µM*	0%	/
Cc1cccc(C2=NN(c3ccccc3)[C@H](CO)[C@H]2C)c1	?	?	-3%	?	6%	16%[88.7 µM]
COc1cc(C2/C(=C(\O)c3cc(C)ccc3C)C(=O)C(=O)N2CCN(C)C)ccc1O (stereo not drawn)	0%	-17%	2%	-4%	-10%	/
SMILES	Tau fluor cs	Tau fibril FP	TR SRC2 fluor cs	Tau ThT inhib	TRb SRC2 PPI	RGS12 GoLoco inh
CCCCCn1c(NC(=O)c2ccco2)c(S(=O)(=O)c2ccc(C)cc2)c2nc3ccccc3nc21	?	-9%	1%	?	-2%	-1%
O=C(O)c1ccc(N/N=C/C2=Cc3ccccc3OC2)cc1	13µM*[quencher]	3%	-11%	4µM*	0%	0%
Cc1ccc(-c2cn3c(n2)sc2cc(C(=O)NCc4cccs4)ccc23)cc1	-9%	1%	3.2µM*[quencher]	-11%	-15%	/
CCCN=Cc1sc2ccc(OCC)cc2c1O	-19%	-7%	0%	?	-5%	12%
Cc1cccc(N2CCN(S(=O)(=O)c3ccc4c(c3)CC(=O)N4C)CC2)c1C	5%	4%	22µM*[quencher]	-1%	-7%	/
O=C(O)C1CC(O)CN1C(=S)Nc1ccccc1 (stereo not drawn)	-4%	-1%	0%	-8%	5%	-5%
Cn1nc(C(=O)Nc2ccc(F)c(Cl)c2)c2c1-c1ccccc1S(=O)(=O)C2	-11%	-4%	0.0063µM*[quencher]	-20%	-25%	/
Cc1nc(NC(=O)CC(C)C)sc1-c1csc(Nc2ccc(Cl)cc2Cl)n1	22µM*[quencher]	9%	0%	?	-20%	36%
Nc1ncnc2nc(N3CCN(CCO)CC3)[nH]c12	/	/	/	/	/	8%[14.2 µM]
Cc1cccc(NS(=O)(=O)c2ccc3c(c2)[C@H]2C=CC[C@H]2[C@@H](c2ccc(F)cc2)N3)c1	5.6µM*[quencher]	-8%	8%	?	16%	/
CCOC(=O)c1c(C)[nH]c(C(=O)CSc2nnc(Nc3ccccc3F)s2)c1C	3%	-1%	-3%	1%	1%	-5%
S=C(Nc1ccc2nsnc2c1)NC1CCCCC1	?	?	-5%	28µM*	-11%	-8%
O=C(N/N=C/c1c[nH]c2ccccc12)C1CC1c1ccccc1 (stereo not drawn)	14µM*[quencher]	4%	-6%	?	3%	/
CC(C)C1N(c2ccccc2)C(N)=C(C#N)C1(C#N)C#N (stereo not drawn)	-21%	2%	-2%	-14%	-9%	4%
CCSc1nn(CC(=O)Nc2cccc(Cl)c2)c(N)c1S(=O)(=O)c1ccc(OC)cc1	?	?	-1%	21%	-1%	/
O=C(Nc1nnc(COc2ccc(Cl)cc2)s1)c1ccco1	-24%	?	-2%[53 µM]	32µM*	5%[53 µM]	-10%
Nc1cc(C(=O)O)c(N)c2c1C(=O)c1ccccc1C2=O	?	20µM*	45µM*[fluorescent]	4.5µM*	40µM*	-11%
CCC(=O)N(C1=C(NC(C)C)C(=O)c2ccccc2C1=O)C(C)C	-2%	-9%	0%	?	-6%	-8%
